Assay results: PubChem BioAssay (Tox21)
Inconclusive results are not listed. Calls of active or inactive are those of the source. Unless noted, the call rests on the fitted dose curve; in most records, active means well fitted curve in the direction sought with a large enough effect in the repeat runs; inconclusive means weak or mixed curves; inactive means no such curve, though single readings can be large; an effect the other way counts as inactive or inconclusive.

Experiments:
[1] = qHTS assay to identify small molecule agonists of the sonic hedgehog signaling (Shh) pathway - cell viability counter screen (AID 1259366); further: nearly all actives have a fitted effect of over 50% in size
Procedure, shortened: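 In quantitative high-throughput format, 3T3 Gli1-Luc cells were exposed to compounds for 24hr and multiplexed for viability using CellTiter-Fluor, incubated 1hr at 37C before the fluorescence read.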

[2] = qHTS assay to identify small molecule antagonists of the sonic hedgehog signaling (Shh) pathway - cell viability counter screen (AID 1259367); further: nearly all actives have a fitted effect of over 55% in size
Procedure, shortened: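 After a 4 hr settling period, 3T3 Gli1-Luc cells were treated with DMSO-dissolved chemicals and conditioned medium, kept 24 hr at 37C in 5% CO2, and assayed for viability by CellTiter-Fluor fluorescence following 1 hr reagent incubation.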

[3] = qHTS assay to identify small molecule agonists of the sonic hedgehog signaling (Shh) pathway (AID 1259368; calls by dose curve;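 further: NIH/3T3-derived 3T3Gli1-Luc cells carrying a stable Gli1-driven firefly luciferase reporter; series mostly up to about 92 µM; nearly all actives have a fitted effect of over 15% in size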)
Procedure, shortened: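 Luminescent signal was taken as a measure of Gli1-controlled luciferase expression in stably transfected NIH/3T3-derived cells that had been treated for 24 hr with compounds delivered in DMSO.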

[4] = qHTS assay to identify small molecule antagonists of the sonic hedgehog signaling (Shh) pathway (AID 1259369; calls by dose curve; further: nearly all actives have a fitted effect of over 45% in size)
Procedure, shortened: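 Screening used 3T3Gli1-Luc cells at 2,000 per well, compounds delivered in DMSO, and conditioned medium as agonist stimulus; plates incubated 24hr at 37 C and 5% CO2 before a 30min luciferase step.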

[5] = target: Estrogen receptor beta (Homo sapiens) (UniProt Q92731); experiment: qHTS assay to identify small molecule agonists of the estrogen receptor beta (ER-beta) signaling pathway (AID 1259377; active means well fitted activation curve with a large enough effect in the signal ratio in the repeat runs, not every such curve was filed as active; the % refers to the signal ratio)
Estrogen receptor beta (Homo sapiens), sequence (Q92731 whole entry, looked up): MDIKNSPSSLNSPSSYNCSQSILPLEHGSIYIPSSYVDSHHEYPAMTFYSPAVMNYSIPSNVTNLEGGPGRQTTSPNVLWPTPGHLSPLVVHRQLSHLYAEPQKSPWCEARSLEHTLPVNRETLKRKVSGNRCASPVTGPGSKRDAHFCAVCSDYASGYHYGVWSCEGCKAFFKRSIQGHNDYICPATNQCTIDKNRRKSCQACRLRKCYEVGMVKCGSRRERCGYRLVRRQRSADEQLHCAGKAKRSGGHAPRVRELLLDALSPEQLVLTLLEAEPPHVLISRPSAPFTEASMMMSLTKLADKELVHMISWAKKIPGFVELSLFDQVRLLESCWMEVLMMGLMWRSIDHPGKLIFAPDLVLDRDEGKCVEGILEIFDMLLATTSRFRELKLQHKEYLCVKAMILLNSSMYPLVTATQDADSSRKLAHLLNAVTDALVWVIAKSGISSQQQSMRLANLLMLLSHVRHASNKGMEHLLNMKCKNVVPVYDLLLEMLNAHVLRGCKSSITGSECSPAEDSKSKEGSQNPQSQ
Procedure, shortened: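 Reporter cells (HEK293T, ER-beta-UAS-bla) receive compounds or DMSO after a 6 hr pre-incubation. They then incubate 16 hr at 37C/5% CO2, and fluorescence from LiveBLAzer B/G substrate is measured after 2 hours at room temperature.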

[6] = qHTS assay to identify small molecule agonists of the androgen receptor (AR) signaling pathway in the presence of an antagonist - cell viability counter screen (AID 1259379);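 further: MDA-kb2 human breast cancer cells carrying an MMTV luciferase reporter; series mostly up to about 92 µM; nearly all actives have a fitted effect of over 25% in size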
Procedure, shortened: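 In MDA-kb2 cells (human breast carcinoma, MMTV-luciferase), compounds at 15 concentrations plus 3.0uM nilutamide; 16 hr, 37C, 0% CO2; CellTiter-Fluor fluorescence read for viability.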

[7] = qHTS assay to identify small molecule antagonists of the estrogen receptor beta (ER-beta) signaling pathway - cell viability counter screen (AID 1259382); further: series mostly up to about 92 µM; nearly all actives have a fitted effect of over 55% in size
Procedure, shortened: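 Tox21 10K library tested in qHTS format on ER-beta-bla HEK293T cells stimulated with 1nM E2; 16 hr treatment at 37C. Same-well CellTiter-Glo luminescence served as the cell viability measure.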

[8] = target: Estrogen receptor (Homo sapiens) (UniProt P03372); experiment: qHTS assay to identify small molecule agonists of the estrogen receptor alpha (ER-alpha) signaling pathway in the presence of an antagonist (AID 1259383; calls by dose curve; further: top concentration of the series differs between compounds; nearly all actives have a fitted effect of over 15% in size)
Estrogen receptor (Homo sapiens), sequence (P03372 whole entry, looked up): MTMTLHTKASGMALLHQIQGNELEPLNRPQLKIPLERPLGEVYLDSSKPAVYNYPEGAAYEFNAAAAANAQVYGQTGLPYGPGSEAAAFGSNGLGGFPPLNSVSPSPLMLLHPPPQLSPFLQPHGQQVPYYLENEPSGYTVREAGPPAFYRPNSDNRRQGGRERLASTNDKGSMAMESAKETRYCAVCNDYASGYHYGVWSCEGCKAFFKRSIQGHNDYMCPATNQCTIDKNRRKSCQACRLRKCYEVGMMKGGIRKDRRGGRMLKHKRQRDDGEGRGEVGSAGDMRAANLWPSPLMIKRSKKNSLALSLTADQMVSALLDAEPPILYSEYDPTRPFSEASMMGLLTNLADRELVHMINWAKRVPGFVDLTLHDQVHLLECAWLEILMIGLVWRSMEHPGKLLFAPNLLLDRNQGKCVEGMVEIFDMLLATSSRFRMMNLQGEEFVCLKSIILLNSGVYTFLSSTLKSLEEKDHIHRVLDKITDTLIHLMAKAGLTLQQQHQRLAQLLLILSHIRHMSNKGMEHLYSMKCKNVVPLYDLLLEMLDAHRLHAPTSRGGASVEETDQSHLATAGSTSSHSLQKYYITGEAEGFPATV
Procedure, shortened: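 In VM7Luc4E2 cells, 4,000 per well, compounds at 15 concentrations were co-incubated 22hr at 37C with 10.0nM final ICI-182,780. Luminescence from the stably transfected 4×ERE-luciferase reporter was recorded 30min after ONE-Glo addition.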

[9] = target: Thyrotropin receptor (Homo sapiens) (UniProt P16473); experiment: qHTS assay to identify small molecule antagonists of the thyroid stimulating hormone receptor (TSHR) signaling pathway (AID 1259385; calls by dose curve; further: nearly all actives have a fitted effect of over 20% in size)
Thyrotropin receptor (Homo sapiens), sequence (P16473 whole entry, looked up): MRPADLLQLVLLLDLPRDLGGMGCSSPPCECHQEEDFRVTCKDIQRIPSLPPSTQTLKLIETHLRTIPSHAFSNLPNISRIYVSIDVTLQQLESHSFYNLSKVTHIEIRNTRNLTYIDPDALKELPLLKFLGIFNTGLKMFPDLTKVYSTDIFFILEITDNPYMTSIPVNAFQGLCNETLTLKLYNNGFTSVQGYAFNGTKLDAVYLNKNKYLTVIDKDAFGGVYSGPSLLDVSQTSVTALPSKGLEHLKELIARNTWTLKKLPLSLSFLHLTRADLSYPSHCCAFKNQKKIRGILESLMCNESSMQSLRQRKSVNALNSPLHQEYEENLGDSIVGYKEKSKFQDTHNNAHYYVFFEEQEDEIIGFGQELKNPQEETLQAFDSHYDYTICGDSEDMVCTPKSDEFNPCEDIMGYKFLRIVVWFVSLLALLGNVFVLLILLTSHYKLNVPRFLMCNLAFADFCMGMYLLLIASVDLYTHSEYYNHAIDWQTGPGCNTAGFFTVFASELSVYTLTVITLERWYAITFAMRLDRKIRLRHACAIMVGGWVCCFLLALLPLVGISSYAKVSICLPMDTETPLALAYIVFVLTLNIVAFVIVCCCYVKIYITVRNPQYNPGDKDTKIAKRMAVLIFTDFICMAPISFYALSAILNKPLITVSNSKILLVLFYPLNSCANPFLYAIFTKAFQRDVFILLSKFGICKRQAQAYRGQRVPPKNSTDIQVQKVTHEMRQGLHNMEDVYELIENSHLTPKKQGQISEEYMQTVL
Procedure, shortened: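 TSHR-HEK293 cells were plated and held 18 h at 37C/5% CO2, then given compound plus Ro20-1724 and stimulated with TSH at 1.5 ng/mL final. After 30 min at room temperature, cAMP was detected with cAMP-d2/anti-cAMP-cryptate (1 h) by fluorescence.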

[10] = qHTS assay to identify small molecule agonists of the estrogen receptor alpha (ER-alpha) signaling pathway in the presence of an antagonist - cell viability counter screen (AID 1259386);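 further: series mostly up to about 92 µM; cells exposed to compounds for 22 h at 37 °C before the viability read; nearly all actives have a fitted effect of over 30% in size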
Procedure, shortened: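 Fluorescent CellTiter-Fluor viability signal from VM7Luc4E2 cells, with the reagent added during the final hour of a 22hr compound exposure at 37C in the presence of 10.0nM ICI-182,780.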

[11] = target: Progesterone receptor (Homo sapiens) (UniProt P06401); experiment: qHTS assay to identify small molecule agonists of the progesterone receptor (PR) signaling pathway (AID 1346784; calls by dose curve; further: nearly all actives have a fitted effect of over 30% in size)
Progesterone receptor (Homo sapiens), sequence (P06401 whole entry, looked up): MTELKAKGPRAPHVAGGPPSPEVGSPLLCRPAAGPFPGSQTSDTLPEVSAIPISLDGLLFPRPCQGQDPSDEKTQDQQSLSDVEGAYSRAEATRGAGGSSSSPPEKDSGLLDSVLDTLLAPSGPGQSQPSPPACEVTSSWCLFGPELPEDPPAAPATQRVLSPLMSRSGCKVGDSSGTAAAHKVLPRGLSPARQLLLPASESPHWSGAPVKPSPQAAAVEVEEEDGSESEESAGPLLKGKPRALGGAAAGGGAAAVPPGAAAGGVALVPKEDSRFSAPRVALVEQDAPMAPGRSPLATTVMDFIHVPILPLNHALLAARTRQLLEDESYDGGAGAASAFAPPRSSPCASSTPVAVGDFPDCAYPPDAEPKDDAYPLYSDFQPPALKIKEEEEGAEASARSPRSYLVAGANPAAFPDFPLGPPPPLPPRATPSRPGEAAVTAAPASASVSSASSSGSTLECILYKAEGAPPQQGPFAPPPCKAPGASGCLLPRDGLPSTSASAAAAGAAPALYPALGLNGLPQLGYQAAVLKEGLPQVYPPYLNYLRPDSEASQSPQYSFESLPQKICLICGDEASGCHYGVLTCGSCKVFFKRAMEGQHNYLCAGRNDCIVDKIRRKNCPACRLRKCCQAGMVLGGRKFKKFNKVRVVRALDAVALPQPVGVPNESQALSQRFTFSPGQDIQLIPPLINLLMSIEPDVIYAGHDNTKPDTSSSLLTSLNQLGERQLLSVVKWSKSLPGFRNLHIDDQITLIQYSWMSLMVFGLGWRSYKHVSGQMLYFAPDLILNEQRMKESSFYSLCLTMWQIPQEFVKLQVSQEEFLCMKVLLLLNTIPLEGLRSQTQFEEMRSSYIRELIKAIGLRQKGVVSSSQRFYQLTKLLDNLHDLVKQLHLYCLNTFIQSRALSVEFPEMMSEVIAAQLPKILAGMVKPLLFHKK
Procedure, shortened: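 Reporter assay, GripTite PR-UAS-bla HEK 293T cells: 16 hr exposure to DMSO-dissolved compounds at 37C, 5% CO2, in steroid-depleted (2% charcoal-stripped FBS) medium; beta-lactamase measured by FRET fluorescence.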

[12] = target: Progesterone receptor (Homo sapiens) (UniProt P06401); experiment: qHTS assay to identify small molecule antagonists of the progesterone receptor (PR) signaling pathway (AID 1346795; active means well fitted inhibition curve with a large enough effect in the signal ratio in the repeat runs, not every such curve was filed as active; the % refers to the signal ratio)
Procedure, shortened: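 Stimulus R5020 at 1 nM final; cells HEK293T PR-UAS-bla; medium with 2% charcoal-stripped FBS; compound exposure 16 hr at 37C, 5% CO2; detection by FRET beta-lactamase substrate, 2 hr, room temperature.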

[13] = qHTS assay to identify small molecule antagonists of the progesterone receptor (PR) signaling pathway - cell viability counter screen (AID 1346798); further: series mostly up to about 92 µM; nearly all actives have a fitted effect of over 50% in size
Procedure, shortened: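 In the same plates used for the beta-lactamase readout, cell viability of compound- and R5020-treated PR-UAS-bla HEK293T cells (16 hr, 37C) was assessed by CellTiter-Glo luminescence.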

[14] = qHTS assay to identify small molecule agonists of the progesterone receptor (PR) signaling pathway - cell viability counter screen (AID 1346799; calls by dose curve; further: nearly all actives have a fitted effect of over 45% in size)
Procedure, shortened: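 Multiplexed viability read: CellTiter-Glo luminescence, 30 min RT, following LiveBLAzer FRET measurement on PR-UAS-bla HEK293T cells exposed to compounds 16 hr.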

[15] = qHTS assay to identify small molecule antagonists of the TGF-beta/Smad signaling pathway - cell viability counter screen (AID 1346824); further: nearly all actives have a fitted effect of over 50% in size
Procedure, shortened: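 SBE-bla HEK 293T cells were plated overnight at 37 C, then given compounds in DMSO plus TGF-beta1 (added as 0.25 ng/mL solution) for 5 hr. After the bla read, CellTiter-Glo was added to the same wells and luminescence read after 30 min at room temperature.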

[16] = target: Estrogen receptor beta (Homo sapiens) (UniProt Q92731); experiment: qHTS assay to identify small molecule antagonists of the estrogen receptor beta (ER-beta) signaling pathway (AID 1259378; active means well fitted inhibition curve with a large enough effect in the signal ratio in the repeat runs, not every such curve was filed as active; the % refers to the signal ratio)
Procedure, shortened: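 ER-beta-UAS-bla HEK293T (GripTite) cells in 2% charcoal-stripped FBS medium were preincubated 6 hr at 37C, dosed with compound, then stimulated with 1 nM E2 (final) for 16 hr; beta-lactamase reporter read by B/G FRET fluorescence after 2 hr substrate loading.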

[17] = qHTS assay to identify small molecule agonists of the estrogen receptor beta (ER-beta) signaling pathway - cell viability counter screen (AID 1259380); further: nearly all actives have a fitted effect of over 30% in size
Procedure, shortened: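 Viability of ER-beta-UAS-bla HEK293T cells was determined by CellTiter-Glo luminescence following 16 hr treatment with test compounds at 37C.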

[18] = qHTS assay to identify small molecule agonists of the TGF-beta/Smad signaling pathway - cell viability counter screen (AID 1346829); further: top concentration of the series differs between compounds; nearly all actives have a fitted effect of over 45% in size
Procedure, shortened: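 Same-well cytotoxicity: CellTiter-Glo added after the 2 hr room-temperature beta-lactamase substrate step, luminescence measured 30 min later; cells had 5 hr of compound at 37 C.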

[19] = qHTS assay to identify small molecule agonists or antagonists of the thyroid stimulating hormone receptor (TSHR) signaling pathway - wild type cell line counter screen (AID 1259384; calls by dose curve)
Procedure, shortened: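 Wild-type HEK293 cells were plated 18 h at 37 C/5% CO2, pin-dosed with compound plus Ro20-1724 medium, held 30 min at room temperature, then given cAMP-d2 and anti-cAMP-cryptate; fluorescence was read after 1 h. Fifteen concentrations, triplicate.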

Measured: Potency

CCOC(=O)CC
not listed: [16] | [17] | [18] | [19]
inactive: all other assays above

Cc1cc(C)c(C)c(C)c1
not listed: [5] | [9] | [19]
inactive: all other assays above

NC(=O)CC[C@@H](N)C(=O)O
not listed: [8] | [16]
inactive: all other assays above

NS(=O)(=O)c1cc2c(cc1C(F)(F)F)NCNS2(=O)=O
not listed: [5] | [15] | [16] | [18]
inactive: all other assays above

CCCCCCC(O)CO (stereo not drawn)
not listed: [5] | [6] | [7] | [9] | [19]
inactive: all other assays above

CCCC(C)C(O)CC (stereo not drawn)
not listed: [6] | [8] | [11] | [13] | [17] | [18]
inactive: all other assays above

C[C@@H]1CCC[C@H](C)N1CCCC(O)(c1ccccc1)c1ccccn1 (stereo partly drawn)
not listed: [6] | [11] | [12] | [14] | [17] | [19]
inactive: all other assays above
